Holding throughout (test): NCI-60 one-dose screen, 48 h (100 = growth as untreated, 0 = no growth, -100 = all killed)
The subject of one test is HCT-15 colon. The following applies: 10 µM unless noted.
The subject of a further test is HT29 colon. The following applies: 10 µM unless noted.
The test system of the next test is SNB-75 CNS. The following applies: 10 µM unless noted.
The test system of another test is SNB-19 CNS. The following applies: 10 µM unless noted.
The next test deals with U251 CNS. The following applies: 10 µM unless noted.
Another test concerns PC-3 prostate. The following applies: 10 µM unless noted.
The test system of the next test is SK-MEL-5 melanoma. The following applies: 10 µM unless noted.
The test system of the next test is UACC-62 melanoma. The following applies: 10 µM unless noted.
A further test has as its system LOX IMVI melanoma. The following applies: 10 µM unless noted.
A further test concerns SK-MEL-28 melanoma. As to conditions: 10 µM unless noted.
The next test has as its system EKVX NSCLC. The following applies: 10 µM unless noted.
Another test has as its system SN12C renal. As to conditions: 10 µM unless noted.
The next test has as its system UO-31 renal. As to conditions: 10 µM unless noted.
The subject of another test is TK-10 renal. As to conditions: 10 µM unless noted.
A further test relates to ACHN renal. The following applies: 10 µM unless noted.
The subject of another test is CAKI-1 renal. As to conditions: 10 µM unless noted.
In the next test the test system is A498 renal. The following applies: 10 µM unless noted.
For the next test, the system named is CCRF-CEM leukemia. The following applies: 10 µM unless noted.
For another test, the system named is MOLT-4 leukemia. As to conditions: 10 µM unless noted.
The subject of another test is SK-MEL-2 melanoma. As to conditions: 10 µM.

SMILES strings stand for the structures. This is part of a sample that, as a whole, favours compounds with a hit. Of some 83,000 tested, about 20% had one in any assay.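 Percent growth is the endpoint: 0 to 100 indicates growth inhibition (40 means 60% inhibition), 0 means no net growth, and negative values indicate cell death.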 Values without a mark were called inactive. Activity calls are given as the source filed them. The calls were made as follows: active = growth percent below 10; inactive = the rest.

On to `c1cc(OCCN2CCCCC2)cc(-c2n[nH]c3ccc(-c4ncn[nH]4)cc23)c1`, for which the growth in the test on HCT-15 colon is 79.7%; with HT29 colon it was 21%; with SNB-75 CNS it was 46.1%; in the test on SNB-19 CNS it was 86.2%; with U251 CNS it was 84%; in the test on PC-3 prostate, 86.9%. The growth with SK-MEL-5 melanoma is 43.4%; in the test with UACC-62 melanoma it was 31.9%; with LOX IMVI melanoma, 30.8%; in the test on SK-MEL-28 melanoma it was 46.5%; in the test with EKVX NSCLC it was 76.7%; in the test with SN12C renal, 68.2%. Moreover, the growth in the test with UO-31 renal was 25.1%; in the test on TK-10 renal, 74.5%; with ACHN renal it was 62.7%; in the test with CAKI-1 renal, 26.6%; in the test on A498 renal, 71%; in the test on CCRF-CEM leukemia, 84.9%. Also, the growth with MOLT-4 leukemia is 27%.

Take `Cc1ccc(-c2cc3c(SCC(=O)Nc4cc(C(F)(F)F)ccc4Cl)nccn3n2)cc1`: the growth with HCT-15 colon is 20.1%; in the test on HT29 colon it was -18.8% (active); in the test with SNB-75 CNS it was 95.3%; with SNB-19 CNS, 102%; with U251 CNS, 60%; in the test with PC-3 prostate, 41.1%. The growth in the test with SK-MEL-5 melanoma was 48.1%; in the test on UACC-62 melanoma, 97.5%; in the test with LOX IMVI melanoma it was -6.48% (active); with SK-MEL-28 melanoma, 84.8%; in the test on SK-MEL-2 melanoma, 85.4%; in the test on SN12C renal it was 73.6%. Also, the growth with UO-31 renal is 30.4%; in the test with TK-10 renal, 91.3%; with ACHN renal, 40.4%; in the test with CAKI-1 renal, 30.2%; in the test on A498 renal, 71.3%; in the test on MOLT-4 leukemia, 5.39% (active).

Take `Cn1cc(-c2cnn3c(N)c(Br)c([C@@H]4CCCNC4)nc23)cn1`: the growth in the test with HCT-15 colon is 60.6%; in the test with HT29 colon it was 23%; in the test on SNB-75 CNS, 20.5%; in the test with SNB-19 CNS, 52.1%; in the test with U251 CNS, 61%; in the test on PC-3 prostate, 42.8%. Also, the growth with SK-MEL-5 melanoma was 28.6%; with UACC-62 melanoma it was 63.7%; in the test with LOX IMVI melanoma, 22%; with SK-MEL-28 melanoma it was 72.5%; with EKVX NSCLC it was 58.7%; in the test on SN12C renal, 37.6%. The growth with UO-31 renal was 28%; in the test with TK-10 renal, 33.4%; in the test on ACHN renal, 19.8%; in the test with CAKI-1 renal, 17.3%; in the test with A498 renal, -8.93% (active); in the test on CCRF-CEM leukemia, 19.9%. In addition, the growth in the test with MOLT-4 leukemia was 7.79% (active).

As for `Cn1cnc(-c2cc3nccc(Oc4ccc(NC(=S)NC(=O)Cc5ccccc5)cc4F)c3s2)c1`, the growth in the test on HCT-15 colon was 85.3%; with HT29 colon, 62.6%; with SNB-75 CNS it was 78.6%; in the test on SNB-19 CNS, 96.6%; with U251 CNS it was 79.7%; with PC-3 prostate it was 81.3%. The growth with SK-MEL-5 melanoma was 76.7%; in the test on UACC-62 melanoma, 93.8%; with LOX IMVI melanoma, 94.5%; with SK-MEL-28 melanoma, 98.3%; in the test on EKVX NSCLC, 109%; with SN12C renal, 54.1%. For the same molecule, the growth is 72.2% with UO-31 renal; 85.1% with TK-10 renal; 80.4% with ACHN renal; 80.8% with CAKI-1 renal; 62.9% in the test on A498 renal; 58.6% in the test with CCRF-CEM leukemia. For the same molecule, the growth with MOLT-4 leukemia was 69.4%.

`ClCc1ccc(-c2ccc(Cn3cnc4nc(Cl)nc(Cl)c43)cc2)cc1`: the growth in the test on HCT-15 colon is -5.13% (active); with HT29 colon, -8.13% (active); in the test with SNB-75 CNS it was -2.49% (active); in the test on SNB-19 CNS it was 6.84% (active); in the test with U251 CNS it was -69.9% (active); in the test on PC-3 prostate, -9.15% (active). In addition, the growth was -85.1% (active) with SK-MEL-5 melanoma; -20.5% (active) with UACC-62 melanoma; -82.6% (active) with LOX IMVI melanoma; 1.02% (active) in the test with SK-MEL-28 melanoma; 65.8% in the test on SK-MEL-2 melanoma; 82.7% in the test with EKVX NSCLC. For the same molecule, the growth in the test on SN12C renal was -29.8% (active); in the test with TK-10 renal, -28.4% (active); in the test with ACHN renal, 5.65% (active); with CAKI-1 renal it was -93.6% (active); in the test on CCRF-CEM leukemia, -48.5% (active); with MOLT-4 leukemia, -42.5% (active).

With `CC(C)(C)c1cnc(CSc2cnc(NC(=O)C3CCNCC3)s2)o1`, the growth in the test on HCT-15 colon was 22.8%; in the test with HT29 colon, -9.89% (active); with SNB-75 CNS, -39.5% (active); in the test on SNB-19 CNS it was 12.4%; in the test with U251 CNS, 2.2% (active); in the test with PC-3 prostate, 0.914% (active). Moreover, the growth with SK-MEL-5 melanoma is -47.2% (active); with UACC-62 melanoma, -49.7% (active); in the test with LOX IMVI melanoma, 6.56% (active); in the test on SK-MEL-28 melanoma it was -12.8% (active); in the test with EKVX NSCLC it was 22.7%; in the test with SN12C renal, 11.8%. Also, the growth in the test on UO-31 renal was -4.7% (active); in the test on TK-10 renal it was 5.16% (active); with ACHN renal, 9.41% (active); with CAKI-1 renal, 16.5%; in the test with A498 renal it was -31.7% (active); with CCRF-CEM leukemia it was 7.55% (active). Besides, the growth in the test on MOLT-4 leukemia is 0.905% (active).

On to `CN1CC[C@@H](c2c(O)cc(O)c3c(=O)cc(-c4ccccc4Cl)oc23)[C@@H]1CO`, for which the growth with HCT-15 colon is 3.39% (active); in the test with HT29 colon, -12.6% (active); with SNB-75 CNS, -63.9% (active); in the test with SNB-19 CNS, 10.2%; in the test with U251 CNS it was 4.32% (active); in the test with PC-3 prostate it was 1.22% (active). The growth is -9% (active) in the test with SK-MEL-5 melanoma; -51.4% (active) in the test on UACC-62 melanoma; 6.25% (active) with LOX IMVI melanoma; -25.6% (active) in the test on SK-MEL-28 melanoma; 0.493% (active) with EKVX NSCLC; 12.4% in the test with SN12C renal. In addition, the growth was -5.4% (active) in the test on UO-31 renal; 5.71% (active) with TK-10 renal; 4.44% (active) with ACHN renal; 5.86% (active) with CAKI-1 renal; -60.4% (active) with A498 renal; 13.4% in the test with CCRF-CEM leukemia. Besides, the growth in the test on MOLT-4 leukemia is 1.59% (active).

Take `C=CC(=O)N1CCC[C@H](n2c(=O)n(-c3ccc(Oc4ccccc4)cc3)c3c(N)ncnc32)C1`: the growth in the test on HCT-15 colon was 98.3%; in the test on HT29 colon, 68.9%; in the test with SNB-75 CNS it was 113%; in the test with SNB-19 CNS, 79.1%; in the test with U251 CNS, 89.2%; with PC-3 prostate, 87.9%. In addition, the growth in the test with SK-MEL-5 melanoma is 94.1%; in the test on UACC-62 melanoma, 81.2%; in the test on LOX IMVI melanoma it was 72.4%; with SK-MEL-28 melanoma it was 113%; in the test on EKVX NSCLC, 57.4%; in the test with SN12C renal, 71%. Moreover, the growth in the test on UO-31 renal is 50.5%; in the test with TK-10 renal, 27.6%; with ACHN renal, 41.2%; with CAKI-1 renal, 69.1%; in the test with A498 renal, 81.2%; in the test on CCRF-CEM leukemia, 82.3%. Moreover, the growth in the test with MOLT-4 leukemia is 68.5%.
